Measurements: PubChem BioAssay AID1779 (Sanford-Burnham Center for Chemical Genomics, 2009)
Screen size: about 290,000 compounds; about 160 (0.055%) were called active. Shown is part of a subset that was picked to be rich in actives. A number with no mark means an inactive call. Rule as the data show it: active = inhibition above about 50%; inactive = the rest.

Molecular target: Tyrosine-protein phosphatase non-receptor type 22 (Homo sapiens) (UniProt Q9Y2R2)
Assay: inhibitors of LYP phosphatase, biochemical, fluorescence intensity, uHTS (AID 1779);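 also: plate controls were vehicle with enzyme for no effect and no enzyme for full effect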
Details: recombinant LYP phosphatase, at 11.5 µM, stronger effect = higher value

Chain of Tyrosine-protein phosphatase non-receptor type 22 (Homo sapiens) (Q9Y2R2 whole entry, looked up): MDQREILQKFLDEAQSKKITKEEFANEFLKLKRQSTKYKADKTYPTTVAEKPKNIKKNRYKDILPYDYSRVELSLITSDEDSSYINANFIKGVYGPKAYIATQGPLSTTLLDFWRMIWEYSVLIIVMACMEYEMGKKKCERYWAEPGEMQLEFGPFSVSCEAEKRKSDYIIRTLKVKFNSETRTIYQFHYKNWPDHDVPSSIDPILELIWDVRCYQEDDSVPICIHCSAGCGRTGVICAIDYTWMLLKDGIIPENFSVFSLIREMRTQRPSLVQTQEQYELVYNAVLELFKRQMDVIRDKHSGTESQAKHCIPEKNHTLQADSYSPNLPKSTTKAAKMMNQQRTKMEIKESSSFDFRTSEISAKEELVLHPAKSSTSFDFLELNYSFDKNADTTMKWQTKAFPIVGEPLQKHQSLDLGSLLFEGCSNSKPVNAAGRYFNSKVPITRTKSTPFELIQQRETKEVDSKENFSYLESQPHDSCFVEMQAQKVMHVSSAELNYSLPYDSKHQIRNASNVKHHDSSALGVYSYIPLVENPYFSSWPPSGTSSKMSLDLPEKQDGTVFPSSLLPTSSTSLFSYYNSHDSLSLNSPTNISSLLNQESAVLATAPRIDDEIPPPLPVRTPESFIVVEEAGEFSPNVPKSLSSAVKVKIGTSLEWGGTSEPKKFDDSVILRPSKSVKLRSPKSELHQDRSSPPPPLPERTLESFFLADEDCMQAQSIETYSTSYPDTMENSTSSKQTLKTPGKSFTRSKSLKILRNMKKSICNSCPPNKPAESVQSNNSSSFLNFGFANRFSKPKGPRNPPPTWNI

Compound	inhibition
CN1CC(C(=O)c2ccc(F)cc2)C(c2ccc(F)cc2)C1 (stereo not given)	-5.4%
Cc1cccnc1-n1c(-c2ccccc2)nc2ccccc2c1=O	-1.3%
COc1ccccc1N1CCN(CCc2ccccc2)CC1	-7.3%
COc1ccc(-n2c(/C=C/c3ccc(O)cc3)nc3ccccc3c2=O)cc1	-7.8%
CCOC(=O)C(NC(=O)CC)(Nc1ccc(C(O)(C(=O)OCC)C(F)(F)F)cc1C)C(F)(F)F (stereo not given)	-6.6%
CC(=O)c1ccc2c(c1)C1C(Cl)C(Sc3ccccc3[N+](=O)[O-])CC1C(C(=O)O)N2 (stereo not given)	51.4% (active)
C=CCC1C(=O)NC(=S)NC1=O	4.3%
CC(=O)C1C(=O)NC23CCCCC2C1c1ccccc1O3 (stereo not given)	1.8%
CN(C)CC1CSCCC1(O)c1ccc(C(F)(F)F)cc1 (stereo not given)	-5.6%
O=P(Nc1ccccc1)(Nc1ccccc1)Oc1ccc(Cl)cc1	-4%
Cc1cc(OC(=O)c2cccs2)c2c3c(c(=O)oc2c1)CCCC3	2.4%
c1ccc2c(CN3CCOCC3)c[nH]c2c1	-8.9%
S=P(Nn1cnnc1)(c1ccccc1)c1ccccc1	0.6%
CCN1CCN(c2ccc([N+](=O)[O-])cc2C=C2C(=O)NC(=O)NC2=O)CC1	-8.1%
O=c1c2ccccc2nc(-c2cccs2)n1-c1ccccc1	-10.4%
CCn1nc(-c2cccs2)nc2c(=O)n(C)c(=O)nc1-2	52.8% (active)
CCCCNC(=O)Nc1ccc(C(O)(C(=O)OCC)C(F)(F)F)cc1 (stereo not given)	-8.2%
COc1ccc(-c2nn(CCC#N)cc2C(=O)Nc2ccccc2)cc1OC	-8%
Cc1ccc(-c2nc3ccccc3c(=O)n2-c2ncccc2C)cc1	-0.2%
CCC(=O)N1CC(=O)Nc2ccc(F)cc2C1c1ccc(F)cc1 (stereo not given)	1%

Compound	inhibition
CCOc1ccc(-n2c(-c3cccs3)nc3ccccc3c2=O)cc1	8.8%
Cc1nc2c(=O)n(C)c(=O)nc-2n(C)n1	87.9% (active)
CCOP(=O)(/C=C(\Cl)c1ccccc1)C(O)c1ccc(F)cc1 (stereo not given)	-5.3%
CCOC(=O)c1c(C)n(CC(O)CN2CCOCC2)c2cc(Br)c(OC)cc12 (stereo not given)	-6.1%
CCN(CC)C(=O)c1ccc2c(c1)C1C(Cl)C(Sc3ccccc3[N+](=O)[O-])CC1C(C(=O)O)N2 (stereo not given)	6.1%
CCn1nc(-c2ccccc2)nc2c(=O)n(C)c(=O)nc1-2	60.7% (active)
O=c1c2ccccc2nc(/C=C/c2ccccc2)n1-c1ccc(O)cc1	3.1%
CCCc1nc2ccccc2c(=O)n1-c1ccc(OC)cc1	2.2%
COc1ccc(C(=O)N2CCC3(CC2)OCCO3)cc1	-5%
Cn1ncnc2c(=O)n(C)c(=O)nc1-2	71.9% (active)
C=CCN1C(=O)NC(=O)C(Cc2ccc(OC)c(OC)c2)C1=O (stereo not given)	3.4%
CC(=O)c1ccc2c(c1)C1C(Cl)C(Sc3ccccc3[N+](=O)[O-])CC1C(c1ccccc1)N2 (stereo not given)	6%
CCOC(=O)C(O)(c1ccc(NC(=O)Oc2ccccc2)cc1)C(F)(F)F (stereo not given)	-3.1%
Cc1cccnc1-n1c(C)nc2ccccc2c1=O	90.2% (active)
c1nc2nc3c(c(N4CCNCC4)n2n1)CCCC3	-3.9%
CCOC(=O)C(NC(=O)CCl)(Nc1ccc(C(O)(C(=O)OCC)C(F)(F)F)cc1)C(F)(F)F (stereo not given)	82.4% (active)
COCc1cc(C2SCC(=O)Nc3c2c(=O)[nH]n3C(C)C)ccc1OC (stereo not given)	-11.3%
N=C1c2ccccc2CN1NC(=O)c1ccc(Br)cc1	-5.9%
COc1ccc(-n2c(-c3ccccc3)nc3ccccc3c2=O)cc1	-9.9%
CCn1nc(/C=C/c2ccccc2)nc2c(=O)n(C)c(=O)nc1-2	79.3% (active)
